Data on 40 sequences can be found in the supplement of paper PMC6555819.

The subject of this assay is VDR:RXRa (NR concentration 270 nM, RXRa partner concentration 90 nM). As to the kind of experiment: PBM binding z-score (relative to random genomic background probes); higher = stronger binding; sequences stand for … in GC…GCGATTGACAGCGTAGAATGAAGG
As to the method: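 Protein-binding microarray (Agilent 4x180K custom design, double-stranded 60-nt probes: 5' GC cap, 34-nt variable region, 24-nt constant primer region; full probe sequence given). Purified or IVT nuclear receptor:RXRα heterodimers (3:1 NR:RXRα, mostly 270:90 nM) or homodimers were incubated for 1 h in PBS with 2% milk and no ligand, then detected with Alexa488 antibodies. Fluorescence from o1-orientation probes (~5 replicates averaged) was converted to z-scores against 500 random hg19 background probes. Variable regions are seed direct-repeat (DR0–DR5) sites, all their single-nucleotide variants and half-site ablations.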
ATATGTAGGTTATCTGGTCATTCAGTTTGCGCAT had a PBM binding z-score of 2.12. In the case of TAGTCTAGGTCATTCAGGGGCCAGTATAGAAAGC it was 3.15; in that of CCTAGTTGGTCTGGAGGTCACACACCGGATATGA, 4.03. In the case of AATACAGGGTCACTCGGCCAGAGTAGGTACGAAT it was 4.3; in that of GATACAGGGTCACGGCCAGAGTACGCGTATTGAT, 5.4. In turn, CAAACTAGGTCAAGGTCAAAGTTGGTTTGTGCCA had a PBM binding z-score of 5.16. In the case of GCACGGAGGACAAGGTCAGAGCTTTGTCCGTAGA it was 1.34; in that of CAAACTAGGTCAAGCGGTCAAAGTCCGCTTCCCG, 2.99. In the case of CCTTACGGGTCAAGGTTCTAGCACGGGTGGTACG it was 3.1; in that of CCTACCGGGCCAAAGGTCATTGATTCCAATGCTC, 4.8; in that of ATCGAAAGGTCGACGAGGTGAGGATACACCGTTT, 5.19.

In turn, GGCACGAGGGCAAAGTTGATAGCATCTGTCGACG gave a PBM binding z-score of 1.23.

The sequence CCTTACGGGTCAAGGTGATAGCACGGGTGGTACG came in with a PBM binding z-score of 2.92. In the case of CCGACTGGGGCATAAGGTTACTATAAGCCAGCCC it was 0.306; in that of ACTCGGAGGACAAAGGTCAGATCTACGCCAGTGA, 3.49; in that of ATCTCTAGGTAACCAAGTTCAGTGAGTGCCGAAC, 4.27. For the sequence ACTATTAGTTGAGACGAGGGGAACCGATAGGTTG, the PBM binding z-score is -0.291. In the case of CATTACGGGTCAAGGTTATAGCACGGGTGGTACG it was 3.96; in that of TTTCAAAGTTCAAAGGTAACGTAAGTATCCACAC, 5.06. In the case of CTCGAAAGGTCGGGCTCAGGTGAGTATACCAAAC it was 1.5; in that of ATCGAAAGGTAGACGAGGTGAGTATACACCGTTT, 0.452. In the case of CAAACTAGGTCACAGAGGTCAAAATCCGTGCGTA it was 7.91; in that of CCGAGTCGGTTATGGGGCATTCAGGCAACGGTGA, -0.358; in that of TATACAGGGTCAAGGGCCAGAGTACGAATGTCGA, 4.43.

Regarding GCGAGTTGGTCAGTAAAAGGTCACACACCGGTCG, the PBM binding z-score came to 4.33. In the case of ATATGTACGTTAAGGGTCATTCAGGTTGGTTCGC it was 5.64; in that of CGAGCTAGGTCATCCAGGACAGTGAATACATTGA, 4.4; in that of CAGCCTAGGTCAGGGTCAGTATAGGAGGAACGTT, 2.7. In the case of CCTCGGAGGACAGAAAGTCAGAGCTGTCCGCTTT it was -0.616; in that of ATATGTCGGTTATCGGGTCATTCAGTTTGCGCAT, 4.84. In the case of AGAATGAGGTTACCAAAGACCAGGGAAACGCTTG it was 1.32. As for CCTACTGGGCCATCAGCTCATTGATATCAACGTT, the PBM binding z-score is -0.619. In the case of ACTGACAGGTGATGAAGGTAACTCAGGCTATCAT it was 0.103; in that of CCGACTGGGGCAAGGTTACCAAAACGCACAGCCA, 0.129. For the sequence CCGACTGGGGCAAGGTGACCATAACGCACAGCCA, the PBM binding z-score is -0.586. For CCTCGGAGGACAACAGGAGGTCTGAGCTGCCAGA, the PBM binding z-score is -0.681. In the case of GCTCGGAGGACAAGCTCAGAGCTTTGTCCGTAGA it was -0.646. In the case of AGAATGAGGTTATACGTAGATCAGGGAAGAAAGT it was 1.52; in that of TCTGGTAGGTCAGTTGGTCAGCTAACGAGCTGCC, 0.483; in that of GCTTGTAGATCAAGGTTCAGAAAGACTAAGCTAA, 0.919.
